Experimental data taken from PubChem BioAssay (NCATS).
“And” between values parts separate entries of the source, which are not always exact repeats. Equal entries are not always repeated. Records with an inconclusive call do not appear. Entries that show only a call come without a potency. The source made the active and inactive calls. Calls come from the whole dose curve; as a rule, active = well fitted curve in the direction sought with a large enough effect; inconclusive = small, poorly fitted or top-dose-only effect, or another doubt; inactive = no such curve, though single readings can be large; an effect the other way counts as inactive or inconclusive.

Assay: qHTS of pediatric cancer cell lines to identify multiple opportunities for drug repurposing: Primary screen for U-2 OS cells (AID 1347096); note: nearly all actives have a fitted effect of over 50% in size
Settings: U-2 OS viability, CellTiter-Glo luminescence, 48 h; series mostly up to 46 µM
Summary of the method: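 Cells (500-1,000/well) in growth media were settled 5 h at 37 degrees C, then given compounds for 48 h. Viability was read as CellTiter-Glo luminescence. Primary runs used MIPE at 11 points (0.78 nM-46 µM) and NPC at 8 points (0.59 nM-46 µM); follow-ups used 11 points.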
Potency is the fitted concentration of half-maximal effect.

Row | Structure (SMILES) | Potency
1 | C[C@@H]1CN(c2c(F)c(N)c3c(=O)c(C(=O)O)cn(C4CC4)c3c2F)C[C@H](C)N1 | inactive
2 | CC(=O)[C@H]1CC[C@H]2[C@@H]3CCC4=CC(=O)CC[C@]4(C)[C@H]3CC[C@]12C | inactive
3 | CC1=C(C(=O)O)N2C(=O)[C@@H](NC(=O)C(N)c3ccccc3)[C@H]2SC1 (stereo partly drawn) | inactive
4 | CC1CC2C3CCC4=CC(=O)C=C[C@]4(C)[C@@]3(F)[C@@H](O)C[C@]2(C)[C@@]1(O)C(=O)CO (stereo partly drawn) | inactive
5 | C[C@@H]1C[C@H]2[C@@H]3CCC4=CC(=O)C=C[C@]4(C)[C@@]3(Cl)[C@@H](O)C[C@]2(C)[C@@]1(OC(=O)c1ccco1)C(=O)CCl | 14.8 µM (active)
6 | Nc1nc(N)c2nc(CNc3ccc(C(=O)NC(CCC(=O)O)C(=O)O)cc3)cnc2n1 (stereo not drawn) | inactive
7 | NC(=O)c1ccc2[nH]ccc2c1 | inactive
8 | CN1CCN(c2c(F)cc3c(=O)c(C(=O)O)cn4c3c2OCN4C)CC1 | inactive
9 | N[C@@H](Cc1ccc(O)c(O)c1)C(=O)O | inactive
10 | CCc1c2c(nc3ccc(OC(=O)N4CCC(N5CCCCC5)CC4)cc13)-c1cc3c(c(=O)n1C2)COC(=O)[C@]3(O)CC | inactive
11 | NCCCC(O)(P(=O)(O)O)P(=O)(O)O | inactive
12 | NC(=O)c1cccc(N)c1 | inactive
13 | Cc1oc(=O)oc1CN1CCN(c2cc3c(cc2F)c(=O)c(C(=O)O)c2n3C(C)S2)CC1 (stereo not drawn) | inactive
14 | Nc1nc(=S)c2[nH]cnc2[nH]1 | 1.68 µM (active) and 2.35 µM (active)
15 | CCOC(=O)c1ccc(C#Cc2ccc3c(c2)C(C)(C)CCS3)nc1 | inactive
16 | COc1nc(N)nc2c1ncn2[C@@H]1O[C@H](CO)[C@@H](O)[C@@H]1O | inactive
17 | O=C(O)C1CCCN(CCC=C(c2ccccc2)c2ccccc2)C1 (stereo not drawn) | inactive

Row | Structure (SMILES) | Potency
18 | OC(Cn1cncn1)(Cn1cncn1)c1ccc(F)cc1F | inactive
19 | CCN1CCCC1CNC(=O)c1cc(S(N)(=O)=O)ccc1OC (stereo not drawn) | inactive
20 | CNS(=O)(=O)CCc1ccc2[nH]cc(C3CCN(C)CC3)c2c1 | inactive
21 | CCN(CC)CCn1c(=O)c(Cc2ccc(OC)cc2)nc2ccccc21 | inactive
22 | O=S(=O)(c1cccc2cnccc12)N1CCCNCC1 | inactive
23 | CCCCS(=N)(=O)CCC(N)C(=O)O (stereo not drawn) | inactive
24 | CCN(CC)CC#CCOC(=O)C(O)(c1ccccc1)C1CCCCC1 (stereo not drawn) | inactive
25 | O=P(O)(O)C(O)(Cc1cccnc1)P(=O)(O)O | inactive
26 | COc1ccccc1OCC(O)COC(N)=O (stereo not drawn) | inactive
27 | CCN(C)C(=O)Oc1cccc([C@H](C)N(C)C)c1 | inactive
28 | CC(=O)[C@H]1CC[C@H]2[C@@H]3CC=C4C[C@@H](O)CC[C@]4(C)[C@H]3CC[C@]12C | inactive
29 | CC(C)C[C@H](NC(=O)[C@H](CCc1ccccc1)NC(=O)CN1CCOCC1)C(=O)N[C@@H](Cc1ccccc1)C(=O)N[C@@H](CC(C)C)C(=O)[C@@]1(C)CO1 | 1.06 µM (active) and 1.48 µM (active)
30 | O=C(O)c1cn(C2CC2)c2cc(N3CCNCC3)c(F)cc2c1=O | inactive
31 | CNS(=O)(=O)Cc1ccc2[nH]cc(CCN(C)C)c2c1 | inactive
32 | Cn1c(=O)c2c(ncn2CC(O)CO)n(C)c1=O (stereo not drawn) | inactive
33 | CC(C)NCC(O)c1ccc(NS(C)(=O)=O)cc1 (stereo not drawn) | inactive

Assay: qHTS of pediatric cancer cell lines to identify multiple opportunities for drug repurposing: Primary screen for Saos-2 cells (AID 1347097); note: nearly all actives have a fitted effect of over 40% in size
Settings: Saos-2 viability, CellTiter-Glo ATP luminescence, 48 h; series mostly up to 46 µM
Summary of the method: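 Readout: CellTiter-Glo luminescence, 48 h treatment. Controls DMSO (neutral) and bortezomib 2.3 µM final (positive). Potency and efficacy taken from primary-screen concentration-response curves.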

Row | Structure (SMILES) | Potency
34 | C[C@@H]1CN(c2c(F)c(N)c3c(=O)c(C(=O)O)cn(C4CC4)c3c2F)C[C@H](C)N1 | inactive
35 | CC1=C(C(=O)O)N2C(=O)[C@@H](NC(=O)C(N)c3ccccc3)[C@H]2SC1 (stereo partly drawn) | inactive
36 | CC1CC2C3CCC4=CC(=O)C=C[C@]4(C)[C@@]3(F)[C@@H](O)C[C@]2(C)[C@@]1(O)C(=O)CO (stereo partly drawn) | inactive
37 | C[C@@H]1C[C@H]2[C@@H]3CCC4=CC(=O)C=C[C@]4(C)[C@@]3(Cl)[C@@H](O)C[C@]2(C)[C@@]1(OC(=O)c1ccco1)C(=O)CCl | 14.8 µM (active)
38 | Nc1nc(N)c2nc(CNc3ccc(C(=O)NC(CCC(=O)O)C(=O)O)cc3)cnc2n1 (stereo not drawn) | inactive
39 | CN1CCN(c2c(F)cc3c(=O)c(C(=O)O)cn4c3c2OCN4C)CC1 | inactive
40 | N[C@@H](Cc1ccc(O)c(O)c1)C(=O)O | inactive
41 | CCc1c2c(nc3ccc(OC(=O)N4CCC(N5CCCCC5)CC4)cc13)-c1cc3c(c(=O)n1C2)COC(=O)[C@]3(O)CC | 1.5 µM (active) and 1.32 µM (active)
42 | NCCCC(O)(P(=O)(O)O)P(=O)(O)O | inactive
43 | NC(=O)c1cccc(N)c1 | inactive
44 | Cc1oc(=O)oc1CN1CCN(c2cc3c(cc2F)c(=O)c(C(=O)O)c2n3C(C)S2)CC1 (stereo not drawn) | inactive
45 | Nc1nc(=S)c2[nH]cnc2[nH]1 | 7.5 µM (active) and 4.69 µM (active)
46 | COc1nc(N)nc2c1ncn2[C@@H]1O[C@H](CO)[C@@H](O)[C@@H]1O | inactive
47 | O=C(O)C1CCCN(CCC=C(c2ccccc2)c2ccccc2)C1 (stereo not drawn) | inactive
48 | OC(Cn1cncn1)(Cn1cncn1)c1ccc(F)cc1F | inactive
49 | CCN1CCCC1CNC(=O)c1cc(S(N)(=O)=O)ccc1OC (stereo not drawn) | inactive
50 | CNS(=O)(=O)CCc1ccc2[nH]cc(C3CCN(C)CC3)c2c1 | inactive
51 | CCN(CC)CCn1c(=O)c(Cc2ccc(OC)cc2)nc2ccccc21 | inactive
52 | CCCCS(=N)(=O)CCC(N)C(=O)O (stereo not drawn) | inactive
53 | CCN(CC)CC#CCOC(=O)C(O)(c1ccccc1)C1CCCCC1 (stereo not drawn) | inactive
54 | O=P(O)(O)C(O)(Cc1cccnc1)P(=O)(O)O | inactive
55 | COc1ccccc1OCC(O)COC(N)=O (stereo not drawn) | inactive
56 | CCN(C)C(=O)Oc1cccc([C@H](C)N(C)C)c1 | inactive
57 | CC(=O)[C@H]1CC[C@H]2[C@@H]3CC=C4C[C@@H](O)CC[C@]4(C)[C@H]3CC[C@]12C | inactive
58 | CC(C)C[C@H](NC(=O)[C@H](CCc1ccccc1)NC(=O)CN1CCOCC1)C(=O)N[C@@H](Cc1ccccc1)C(=O)N[C@@H](CC(C)C)C(=O)[C@@]1(C)CO1 | 42.2 nM (active) and 93.5 nM (active)
59 | COc1cc2nc(N3CCCN(C)CC3)nc(NC3CCN(Cc4ccccc4)CC3)c2cc1OC | 7.43 µM (active)
60 | O=C(O)c1cn(C2CC2)c2cc(N3CCNCC3)c(F)cc2c1=O | inactive
61 | CNS(=O)(=O)Cc1ccc2[nH]cc(CCN(C)C)c2c1 | inactive
62 | Cn1c(=O)c2c(ncn2CC(O)CO)n(C)c1=O (stereo not drawn) | inactive
63 | CC(C)NCC(O)c1ccc(NS(C)(=O)=O)cc1 (stereo not drawn) | inactive
